Screening data deposited in PubChem BioAssay by National Center for Advancing Translational Sciences (NCATS).
This is a sample that favours compounds with a hit; in the whole collection about 4.2% have one here.
SW480 rerep: A quantitative high throughput screen for small molecules that induce DNA re-replication in SW480 colon adenocarcinoma cells; Potency, µM (highest dose often 46.1 µM), usual class: activators; hit rate 1.8% among 340,000; SW480 DNA re-replication, Hoechst DNA content imaging, 48 h; AID 624297, 2012; also: nearly all actives have a fitted effect of over 55% in size
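Hoechst fluorescence of nuclei (405 nm excitation, 500-530 nm emission) measured by plate-scanning imager after 48 hr compound exposure at 37 C; re-replication scored as increased number of nuclei with elevated intensity.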
MCF10A rereplic: A quantitative high throughput screen for small molecules that induce DNA re-replication in MCF 10a normal breast cells | MCF 10A DNA re-replication, Hoechst nuclear intensity, 48 h | AID 624296, 2012 | hit rate 2.9% among 350,000 | Potency, µM (series often up to 46.1 µM), hits mostly activators; also: nearly all actives have a fitted effect of over 50% in size
AT treatment: qHTS Assay for Identifying a Potential Treatment of Ataxia-Telangiectasia; F2112 A-T fibroblasts, KAP-1 phosphorylation AlphaLISA; neocarzinostatin DNA damage 30 min before lysis; Potency, µM (titrated, usually from 57.5 µM), actives largely listed as activators; hit rate 0.19% among 320,000; also: nearly all actives have a fitted effect of over 45% in size
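ATM-like activity read as KAP-1 phosphorylation via AlphaLISA donor/acceptor antibody pairs after lysis and 6 hr at 25C. Cells were ATM-null patient fibroblasts (F2112, hTERT), dosed 60 min, then exposed to the DSB inducer NCS for 30 min.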
Mito fusion act: qHTS Assay for Small Molecule Inhibitors of Mitochondrial Division or Activators of Mitochondrial Fusion; S. cerevisiae fusion-defective mutant growth rescue, CellTiterGlo 48 h; Potency, µM (titrated, usually from 46.1 µM), most hits filed as activators; hit rate 0.23% among 320,000; also: nearly all actives have a fitted effect of over 45% in size
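S. cerevisiae fusion-defective temperature-sensitive mutants (e.g. fzo1-1, mgm1-5) grown 48 h at 37C in YPEG (ethanol/glycerol non-fermentable) medium with 23 nl compound per well; growth rescue read as CellTiterGlo luminescence.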
a7 integrin act: qHTS for Activators of Integrin-Mediated Alleviation for Muscular Dystrophy; alpha7betagal myoblasts, beta-gal FDG fluorescence, 48 h; Potency, µM (top dose mostly 38.3 µM), actives largely listed as activators; hit rate 0.064% among 350,000; also: nearly all actives have a fitted effect of over 60% in size
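Alpha7betagal+/- myoblasts (passage 13) were plated 16-24 hr, then exposed to compounds (1:260 dilution of DMSO stock) for 48 hours at 37C. After MPER lysis, β-galactosidase reporter activity was read as FDG fluorescence (ex 480/em 540) after 30 minutes.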
Numbers stand for hits; – = inactive; ? = inconclusive; · = not tested or not shown; [ ] = dose if it differs, or a comment. Calls follow the shape of the dose curve; as a rule, active = well fitted activation curve with a large enough effect; inconclusive = small, poorly fitted or top-dose-only effect; inactive = no such curve, though single readings can be large or run the other way.

SMILES | SW480 rerep | MCF10A rereplic | AT treatment | Mito fusion act | a7 integrin act
COc1cc(CNCCN(C)C)c(Br)cc1OC1CCCC1 | – | ? | – | – | ?
OCC1OC([S-])[C@H](O)C(O)C1O.[Au+] (stereo partly drawn) | – | 30µM | · | · | ·
Cn1ccc(C(=O)OCC(=O)Nc2cccc3ccccc23)n1 | – | – | – | – | –
COc1ccc2[nH]c(=O)c(CNc3cc(C)ccc3C)cc2c1 | ? | – | – | – | –
COc1ccc(CCN2CCCC(CN(C)Cc3cc(OC)ccc3OC)C2)cc1 (stereo not drawn) | – | 0.65µM | – | – | –
O=C(Nc1ccc2nc(-c3cccs3)c(-c3cccs3)nc2c1)N1CCOCC1 | 23µM | 18µM | – | – | ?
COc1ccccc1CNC(=O)CN1C(=O)NC2(CCOc3ccccc32)C1=O (stereo not drawn) | – | – | – | · | –
COc1ccc(CC(C#N)(CO)c2nc3ccccc3[nH]2)cc1 (stereo not drawn) | 21µM | – | – | – | –
COc1ccc(C(=O)OCC(=O)N2c3ccccc3CC2C)cc1S(=O)(=O)N1CCOCC1 (stereo not drawn) | · | · | · | · | –
CCOC(=O)c1ccccc1NC(=O)COC(=O)C(CC(C)C)NC(N)=O (stereo not drawn) | – | 0.92µM | – | – | –
COc1ccc(-c2ccc3c(c2)S(=O)(=O)c2cccc(C(=O)N4CCN(c5ccccn5)CC4)c2C3=O)cc1OC | · | · | · | · | –
Cc1c(S(=O)(=O)Nc2ccc3c(c2)OCCO3)c(=O)n(C)c(=O)n1C | – | – | – | – | –
Oc1ccccc1Nc1nc(NCc2ccccc2)c2ccccc2n1 | – | 16µM | – | – | ?
CCOC(=O)CC1=NN(c2ccccc2)C(=O)/C1=C\c1ccc(OC)cc1OC | ? | 10µM | – | – | –
O=C(Cc1nc2ccccc2[nH]1)c1cccc([N+](=O)[O-])c1 | ? | 7.3µM | – | – | –
O=C(N/N=C/c1cc([N+](=O)[O-])ccc1O)C(O)(c1ccccc1)c1ccccc1 | 20.6µM | ? | – | – | –
Cc1ccc(C)c(S(=O)(=O)N2CCCC2CNC(=O)C(=O)NCCc2ccco2)c1 (stereo not drawn) | – | ? | – | – | –
CCc1nc(SCC(=O)Nc2cccc3ccccc23)[nH]c(=O)c1C | – | – | – | – | –
NC(=O)c1ccsc1NC(=O)COC(=O)C1CC2CCCC(C1)C2=O (stereo not drawn) | – | – | – | – | –
COc1ccccc1NC(=O)N(Cc1cccs1)Cc1cc2cc3c(cc2[nH]c1=O)OCO3 | ? | 21µM | – | – | –
CC1=NN(c2ccccc2)C(=O)/C1=C/C=C/c1ccccc1 | 7.3µM | 9.2µM | – | – | –
Cc1ccc2nc(-c3cccc(NC(=O)c4ccc5c(c4)OCCO5)c3)oc2c1 | – | 18.4µM | – | – | –
CCN(CC)S(=O)(=O)c1cc(NC(=O)CCCOc2ccc(C(C)=O)cc2)ccc1C | – | – | – | – | –
Cc1ccc2nc3c(cc(C(=O)NCC4CCCO4)c(=N)n3CC3CCCO3)c(=O)n2c1 (stereo not drawn) | ? | 2.9µM | – | – | –
Cc1cc(SCC(=O)Nc2ccccc2)n2ncc(-c3ccccc3)c2n1 | ? | ? | – | – | –
SMILES | SW480 rerep | MCF10A rereplic | AT treatment | Mito fusion act | a7 integrin act
Cc1nn(CC(=O)NC2CCCCC2)c(C)c1[N+](=O)[O-] | · | · | · | · | –
COc1cc2c(cc1OC)C(c1ccccc1)N(C(=O)CCl)CC2 (stereo not drawn) | 16µM | 16µM | – | – | –
CCOc1ccccc1C1NC(=O)c2ccccc2N1 (stereo not drawn) | 1.8µM | ? | · | · | –
N#CC1C(=O)NC(=O)CC12CCCCC2 (stereo not drawn) | – | – | · | · | –
CC(=O)N1CCOc2ccc(S(=O)(=O)Nc3cccc(C)n3)cc21 | – | – | – | – | –
CCOc1ccc(-n2c(SCC(=O)Nc3ccccc3CC)nc3n[nH]c(C)c3c2=N)cc1 | · | · | – | – | ·
O=C(O)c1cc([N+](=O)[O-])ccc1Oc1ccccc1 | – | – | · | · | –
O=C(/C=C/c1c[nH]c2ccccc12)c1ccccc1 | 18µM | ? | – | – | –
O=[N+]([O-])/C=C/c1cn(Cc2ccccc2)c2ccccc12 | ? | ? | ? | – | –
CCOc1cc(S(=O)(=O)N2CCCC2)ccc1Cl | 0.73µM | 1µM | · | – | –
N=c1c(S(=O)(=O)c2ccc(F)cc2)cc2c(=O)n3ccccc3nc2n1CC1CCCO1 (stereo not drawn) | 18µM | 16µM | – | – | –
Cc1cc[n+](CC(=O)c2ccc(NC(=O)c3ccccc3)cc2)cc1 | – | 1.3µM | – | – | ?
CCN(CC)S(=O)(=O)c1ccc(N2CCOCC2)c(NC(=O)c2cccc3c(=O)c(C)c(-c4ccccc4)oc23)c1 | – | 3.7µM | · | · | –
C=CCN1C(=O)C(CC(=O)NCC)SC1=Nc1cc(Cl)ccc1Cl (stereo not drawn) | – | – | – | – | –
Cc1nn(Cc2ccccc2)c(C)c1C(=O)OCC(=O)c1cc(C)n(CC(F)(F)F)c1C | – | 13µM | – | – | –
CC1CN(c2cc(-c3ccccc3)c3ccccc3n2)CC(C)O1 (stereo not drawn) | – | – | · | – | –
CC1=CC(C)(C)Nc2ccc(OC(=O)c3ccco3)cc21 | 18µM | 4.1µM | – | – | –
CCC1NC(=O)C(NC(=O)c2ncccc2O)C(C)OC(=O)C(c2ccccc2)NC(=O)C2CC(=O)CCN2C(=O)C(Cc2ccccc2)N(C)C(=O)C2CCCN2C1=O (stereo not drawn) | – | – | · | · | ·
COc1ccc(Nc2ccc3c(c2)=NC2(CCCCC2)[N+]=3[O-])cc1 | 4µM | 13µM | – | – | –
CCN(CC)Cc1c(O)ccc2cc(-c3nc4ccccc4n3C)c(=O)oc12 | ? | ? | 22µM | – | –
Cc1cc(C(=O)NCCN2CCN(c3cccc(Cl)c3)CC2)n(-c2ccccc2)n1 | 8.2µM | 26µM | – | – | –
COc1ccccc1Nc1nc(C)nc2c1oc1ccccc12 | – | 18µM | – | – | –
O=C(OCc1ccc(O)cc1)c1c(-c2ccsc2)oc2ccc(N3CCOCC3)cc12 | 21µM | 21µM | – | – | –
CCCc1cc(C(=O)N/N=C/c2ccc(CC)s2)c2ccccc2n1 | 21µM | 7.3µM | – | – | –
Cc1ccc(N)cc1NC(=O)CN1CCOCC1 | – | – | – | – | –
COc1ccccc1/C=C/C(=O)NC(=S)N1CCN(C)CC1 | – | – | – | – | –
Cc1ccc(C2N=C(N)Nc3nc4ccccc4n32)cc1 (stereo not drawn) | – | – | – | – | –
Nc1ccc(/C=C/c2ccc(N)cc2S(=O)(=O)O)c(S(=O)(=O)O)c1 | – | – | · | · | ·
CCN1C(=O)c2cccc3c(S(=O)(=O)Nc4ccccc4)ccc1c23 | – | 23.1µM | – | – | –
